Inconclusive results are not listed. Activity calls are given as the source filed them. The calls were made as follows, unless noted: active = hit-call score of the fitted dose curve at least 0.9, where 1 is the maximum; inactive = score below 0.9. Starred links: 1 amine or outer side, 2 acyl side, 3 side chain; linkers in the order of their positions; H or OH if unused. Positions of bridges follow the written chain, without caps; N, C: chain ends. Non-standard residues stand in square brackets, D forms with d. Residues, ends and D or L forms follow the SMILES beside them. Adda = CO[C@@H](Cc1ccccc1)[C@@H](C)/C=C(C)/C=C/[C@H](N[*:1])[C@H](C)C(=O)[*:2]; dAsp(3S-Me) = C[C@H](C(=O)[*:3])[C@@H](N[*:1])C(=O)[*:2]; d(γGlu) = O=C(O)[C@@H](CCC(=O)[*:2])N[*:1]; NMeDha = C=C(NC)C(=O)O

Drawing on PubChem BioAssay (EPA / NIEHS), this text covers outcome for 4 compounds.

Assay [1] in a line: CCTE_Harrill_HTTr_Viability_MCF7: CCTE's 6-hour Cell Viability Assessment for the High-Throughput Transcriptomics (HTTr) Platform, in MCF-7 cells cultured in DMEM + 10% fetal bovine serum, Harrill Lab (AID 2284010). An outline of the steps: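 Eight-point concentration series, six-hour exposure. Propidium iodide exclusion imaged to assess membrane integrity as a cytotoxicity readout; bidirectional fitting was done with DMSO as negative control and activity baseline.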

The nature of assay [2]: CCTE_Harrill_HTTr_Apoptosis_MCF7: CCTE's 6-hour Apoptosis Assessment for the High-Throughput Transcriptomics (HTTr) Platform, in MCF-7 cells cultured in DMEM + 10% fetal bovine serum, Harrill Lab (AID 2284011). The method in brief: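 MCF-7 cells in DMEM + 10% FBS exposed 6 h to chemicals over an eight-point dilution series. Caspase-3/7 activation imaged by high-content CellEvent Green staining; fitted bidirectionally versus DMSO.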

Assay [3] can be described thus: CCTE_Harrill_HTTr_CellCount_MCF7: CCTE's Cell Proliferation Assessment for the High-Throughput Transcriptomics (HTTr) Platform, Harrill Lab (AID 2284012; active = hit-call score of the fitted dose curve at least 0.9, where 1 is the maximum;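 also: intended direction is loss of nuclei count meaning fewer cells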). The method in brief: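 For this full-screen endpoint, MCF-7 cultures received eight compound dilutions for six hours. Well nuclei counts from Hoechst imaging were analyzed relative to DMSO.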

Regarding `CNC(=O)Oc1cccc(C(C)C)c1`, the outcome in assay [1], in assay [2] and in assay [3] was inactive.

Regarding `C=C1C(=O)N[C@H](C)C(=O)N[C@H](CC(C)C)C(=O)N[C@@H](C(=O)O)[C@H](C)C(=O)N[C@@H](CCCN=C(N)N)C(=O)N[C@@H](/C=C/C(C)=C/[C@H](C)[C@H](Cc2ccccc2)OC)[C@H](C)C(=O)N[C@@H](C(=O)O)CCC(=O)N1C` (R[Adda][d(γGlu)][NMeDha][dA][dL][dAsp(3S-Me)]-OH; lactam N-7), the result in assay [1], in assay [2] and in assay [3] was inactive.

Take `COP(=S)(Oc1cc(Cl)c(Br)cc1Cl)c1ccccc1` (stereo unspecified): the outcome in assay [1], in assay [2] and in assay [3] was inactive.

For the compound `CCOP(=O)(O)OCC`, the result in assay [1] and in assay [2] was inactive.
